The values below come from PubChem BioAssay (NCATS).

In experiment [1] the target is Rap guanine nucleotide exchange factor 3 (Homo sapiens) (UniProt O95398). Kind of experiment: Confirmatory qHTS for antagonist of cAMP-regulated guanine nucleotide exchange factor 3 (EPAC1) (AID 1645880). Note: nearly all actives have a fitted effect of over 55% in size. Note: potency is the fitted concentration of half-maximal effect. The essentials:
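Released BODIPY-GDP fluoresces less than Rap1-bound BODIPY-GDP; the signal is followed at 480/540 nm at 5-min intervals over 30 min, after 5 min at room temperature. Reactions contain 100 nM EPAC1, 250 nM RAP1B-BODIPY-GDP and 50 uM GDP; results are normalized to ATA and DMSO.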
In general terms: In qHTS, concentration-response curves come from the screen itself.

Experiment [2] has the same target. Kind of experiment: Confirmatory qHTS for agonist of cAMP-regulated guanine nucleotide exchange factor 3 (EPAC1) (AID 1645881).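 Note: EPAC1 catalysed release of BODIPY-GDP from Rap1B seen as fluorescence loss; 100% = effect of cAMP agonist control; nearly all actives have a fitted effect of over 75% in size.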
In experiment [3] the target is Rap guanine nucleotide exchange factor 4 (Homo sapiens) (UniProt Q8WZA2). Kind of experiment: Confirmatory qHTS for agonist of cAMP-regulated guanine nucleotide exchange factor 4 (EPAC2) (AID 1645884).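 Note: nucleotide exchange releases bodipy-GDP from Rap1 and this lowers its fluorescence; % is set by controls: 0 for no effect and ±100 for the full control effect; nearly all actives have a fitted effect of over 65% in size.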
For experiment [4] the target is unchanged. In words: Confirmatory qHTS for antagonist of cAMP-regulated guanine nucleotide exchange factor 4 (EPAC2) (AID 1645885). For activity change, negative = inhibition: % is set by controls: 0 for no effect and ±100 for the full control effect. Note: nearly all actives have a fitted effect of over 25% in size. Note: potency is the fitted concentration of half-maximal effect.
For experiment [5], the target named is Rap guanine nucleotide exchange factor 3 (Homo sapiens) (UniProt O95398). Kind of experiment: Counterscreen qHTS for antagonist of cAMP-regulated guanine nucleotide exchange factor 3 (EPAC1) (AID 1645888). Note: % of control where 0% means no effect. In short, it runs like this: (§1)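 Rap1B-BODIPY-GDP 250 nM + GDP 50 uM; cpds 7-pt, final 9.74 nM–152 uM (activator mode) or from 7.32 nM upwards (inhibitor mode); RT; FI 480/540 nm at 5 and 30 min, then ± cAMP, reread.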

The target is the same in experiment [6]. Kind of experiment: Counterscreen qHTS for agonist of cAMP-regulated guanine nucleotide exchange factor 3 (EPAC1) (AID 1645889). Note: % of control where 0% means no effect; nearly all actives have a fitted effect of over 40% in size. In short, it runs like this: as §1
For orientation: A counterscreen serves to expose hits that act by an unwanted route or on another target.

Inconclusive results are not listed. Unmarked numbers belong to inactive results. Activity calls are given as the source filed them. Calls come from the whole dose curve; as a rule, active = well fitted curve in the direction sought with a large enough effect; inconclusive = small, poorly fitted or top-dose-only effect, or another doubt; inactive = no such curve, though single readings can be large; an effect the other way counts as inactive or inconclusive.

Chain of Rap guanine nucleotide exchange factor 4 (Homo sapiens) (Q8WZA2 whole entry, looked up): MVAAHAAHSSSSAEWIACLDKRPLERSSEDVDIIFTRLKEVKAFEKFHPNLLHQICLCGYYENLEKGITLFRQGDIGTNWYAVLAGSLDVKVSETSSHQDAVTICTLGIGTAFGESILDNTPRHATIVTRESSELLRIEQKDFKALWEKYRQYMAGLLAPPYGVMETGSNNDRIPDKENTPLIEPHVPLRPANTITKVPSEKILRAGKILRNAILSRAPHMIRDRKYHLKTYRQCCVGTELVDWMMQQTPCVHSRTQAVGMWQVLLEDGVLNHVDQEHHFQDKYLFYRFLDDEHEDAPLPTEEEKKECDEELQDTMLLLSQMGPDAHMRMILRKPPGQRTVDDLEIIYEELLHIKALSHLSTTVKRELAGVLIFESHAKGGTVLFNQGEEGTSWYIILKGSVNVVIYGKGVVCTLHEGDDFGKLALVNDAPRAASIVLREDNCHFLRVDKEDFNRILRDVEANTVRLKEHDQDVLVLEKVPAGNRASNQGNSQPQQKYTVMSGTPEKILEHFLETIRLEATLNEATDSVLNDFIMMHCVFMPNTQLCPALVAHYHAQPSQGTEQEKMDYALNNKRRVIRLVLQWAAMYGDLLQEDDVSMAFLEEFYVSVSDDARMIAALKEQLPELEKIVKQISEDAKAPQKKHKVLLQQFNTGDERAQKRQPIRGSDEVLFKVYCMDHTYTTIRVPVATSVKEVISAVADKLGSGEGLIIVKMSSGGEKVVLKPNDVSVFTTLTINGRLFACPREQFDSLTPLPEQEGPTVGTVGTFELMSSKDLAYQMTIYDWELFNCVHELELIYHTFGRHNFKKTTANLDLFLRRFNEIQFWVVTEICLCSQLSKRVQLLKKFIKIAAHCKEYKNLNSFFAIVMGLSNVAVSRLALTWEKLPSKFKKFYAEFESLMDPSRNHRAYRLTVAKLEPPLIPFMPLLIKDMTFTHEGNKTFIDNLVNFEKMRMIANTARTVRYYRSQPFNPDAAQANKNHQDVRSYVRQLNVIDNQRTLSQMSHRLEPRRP
Chain of Rap guanine nucleotide exchange factor 3 (Homo sapiens) (O95398 whole entry, looked up): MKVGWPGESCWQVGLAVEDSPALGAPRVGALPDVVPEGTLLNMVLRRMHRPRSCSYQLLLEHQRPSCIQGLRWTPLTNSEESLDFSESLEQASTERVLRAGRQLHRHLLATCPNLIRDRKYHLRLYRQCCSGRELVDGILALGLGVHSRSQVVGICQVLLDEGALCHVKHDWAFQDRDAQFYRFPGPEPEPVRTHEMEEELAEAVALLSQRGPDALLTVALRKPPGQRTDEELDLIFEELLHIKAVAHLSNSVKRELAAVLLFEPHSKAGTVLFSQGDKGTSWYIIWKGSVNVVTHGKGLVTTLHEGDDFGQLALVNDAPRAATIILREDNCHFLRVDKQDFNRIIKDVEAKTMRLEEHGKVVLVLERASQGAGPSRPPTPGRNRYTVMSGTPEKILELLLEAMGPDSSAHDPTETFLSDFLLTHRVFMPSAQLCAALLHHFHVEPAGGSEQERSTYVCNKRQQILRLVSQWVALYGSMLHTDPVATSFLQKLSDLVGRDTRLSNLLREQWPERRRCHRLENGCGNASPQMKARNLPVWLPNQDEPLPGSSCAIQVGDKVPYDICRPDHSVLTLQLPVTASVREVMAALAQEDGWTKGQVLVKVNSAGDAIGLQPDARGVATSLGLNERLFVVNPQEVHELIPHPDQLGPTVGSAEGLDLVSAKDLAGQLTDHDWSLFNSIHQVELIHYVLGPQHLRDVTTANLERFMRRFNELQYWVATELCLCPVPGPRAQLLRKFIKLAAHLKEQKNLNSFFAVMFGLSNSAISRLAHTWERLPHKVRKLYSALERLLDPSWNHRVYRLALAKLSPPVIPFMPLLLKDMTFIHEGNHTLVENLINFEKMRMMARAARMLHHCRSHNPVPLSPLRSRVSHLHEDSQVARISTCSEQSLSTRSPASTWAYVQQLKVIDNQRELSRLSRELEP

For `CCCCCC1CCC(c2ccc(C(N)=O)cc2)CC1` (centres undefined), the Potency entry in experiment [1], in experiment [2], in experiment [3], in experiment [4], in experiment [5] and in experiment [6] was “inactive” each time.
For `CCCN(CC(=O)Nc1ccccc1C)C(=O)C1CCN(S(=O)(=O)c2ccccc2C(F)(F)F)CC1`, the Potency result in experiment [1], in experiment [2], in experiment [3], in experiment [4], in experiment [5] and in experiment [6] was “inactive” in each case.
With `COc1ccc(OC)c([C@@H]2OCCC=C[C@H]2C)c1`, the Potency entry in experiment [1], in experiment [2], in experiment [3], in experiment [5] and in experiment [6] was “inactive” throughout. The Potency in experiment [4] was 0.0675 µM (active).
`O=C(O)c1ccc(/C=N/N2CCN(Cc3cccc4ccccc34)CC2)cc1`: the Potency entry in experiment [1], in experiment [2] and in experiment [4] was “inactive” in each case. For the same compound, the activation is 4.54% [at 17.1 µM, percent relative to cAMP agonist control] in experiment [3] and 4.41% [at 30.8 µM] in experiment [6]. Further, in experiment [5], the activity change, negative = inhibition is -6.71% [at 30.8 µM].
As to `Cc1onc(-c2ccccc2)c1C(=O)c1c[nH]c(C(=O)NCCCN2CCOCC2)c1`, the Potency result in experiment [1], in experiment [2] and in experiment [4] was “inactive” each time. In addition, the activation in experiment [3] was -2.44% [at 17.1 µM, percent relative to cAMP agonist control]; in experiment [6], -11.1% [at 30.8 µM]. For the same compound, the activity change, negative = inhibition in experiment [5] was -20.3% [at 30.8 µM].
For the compound `O=C(O)c1cccc(N/N=C/c2cc(Br)cc(Br)c2O)c1`, the Potency in experiment [1] is 75.7 µM (active); in experiment [4] it was 67.5 µM (active). Further, the Potency result in experiment [2], in experiment [3], in experiment [5] and in experiment [6] was “inactive” throughout.
For the compound `Cc1cc(=O)n2c(sc3ccccc32)c1C#N`, the Potency result in experiment [1], in experiment [2] and in experiment [4] was “inactive” each time. Also, the activation is -1.37% [at 17.1 µM, percent relative to cAMP agonist control] in experiment [3] and 22.2% [at 30.8 µM] in experiment [6]. Moreover, the activity change, negative = inhibition in experiment [5] is 11.2% [at 30.8 µM].
Regarding `O=C(/C=C/c1ccc([N+](=O)[O-])cc1)Nc1cccc(C(=O)Nc2ccccc2C(=O)O)c1`, in experiment [1], the Potency is 22.4 µM (active). Further, the Potency result in experiment [2] and in experiment [4] was “inactive” each time. For the same compound, the activation is -2.89% [at 17.1 µM, percent relative to cAMP agonist control] in experiment [3] and 4.73% [at 30.8 µM] in experiment [6]. Also, the activity change, negative = inhibition in experiment [5] was 0.771% [at 30.8 µM].
Turning to `O=C1CC(Cc2ccccc2)C(=O)N1CCc1ccc2c(c1)OCO2` (centres undefined), the Potency entry in experiment [1], in experiment [2] and in experiment [4] was “inactive” in each case. In addition, the activation in experiment [3] was 2.14% [at 17.1 µM, percent relative to cAMP agonist control]; in experiment [6], 1.4% [at 30.8 µM]. For the same compound, the activity change, negative = inhibition in experiment [5] was -4.71% [at 30.8 µM].
Turning to `CC1CN(C(=O)COC(=O)COc2ccc(C#N)cc2)CC(C)O1` (centres undefined), the Potency entry in experiment [1], in experiment [2] and in experiment [4] was “inactive” each time. The activation in experiment [3] was -1.51% [at 17.1 µM, percent relative to cAMP agonist control]; in experiment [6], 1.53% [at 30.8 µM]. In addition, the activity change, negative = inhibition in experiment [5] was -3.73% [at 30.8 µM].
On to `CCOc1c(OC)cccc1C1CC(=O)Nc2cc3c(cc21)OCCO3` (centres undefined), for which the Potency entry in experiment [1], in experiment [2], in experiment [3], in experiment [4], in experiment [5] and in experiment [6] was “inactive” in each case.
Regarding `COc1cnc(-c2ccccn2)nc1Oc1c(C)cccc1C`, the Potency entry in experiment [1], in experiment [2], in experiment [3], in experiment [4], in experiment [5] and in experiment [6] was “inactive” throughout.
Consider `COc1ncc(-c2c(-c3ccccc3OC)sc3ccccc23)cn1`, for which the Potency entry in experiment [1], in experiment [2] and in experiment [4] was “inactive” each time. Also, the activation is -3.13% [at 17.1 µM, percent relative to cAMP agonist control] in experiment [3] and 15.7% [at 30.8 µM] in experiment [6]. Further, the activity change, negative = inhibition in experiment [5] is -4.66% [at 30.8 µM].
Consider `C/C(=N\NC(=O)C1CC1)c1cccs1`, for which the Potency result in experiment [1], in experiment [2], in experiment [3], in experiment [4], in experiment [5] and in experiment [6] was “inactive” throughout.
For `CCOc1ccc(C(C(=O)NC2CCCC2)N(C(=O)c2snc(C(N)=O)c2N)C2CCCC2)cc1` (centres undefined), the Potency result in experiment [1], in experiment [2], in experiment [3], in experiment [4], in experiment [5] and in experiment [6] was “inactive” throughout.
As to `O=C(Nc1cccc(C(F)(F)F)c1)c1cccc(NS(=O)(=O)c2ccc(O)c(C(=O)O)c2)c1`, the Potency in experiment [1] is 60.1 µM (active). The Potency entry in experiment [2], in experiment [3], in experiment [4], in experiment [5] and in experiment [6] was “inactive” each time.
For `CCCn1c(N)c(C(=O)CSc2n[nH]c(-c3ccc(C)cc3)n2)c(=O)[nH]c1=O`, the Potency entry in experiment [1], in experiment [2], in experiment [3], in experiment [4], in experiment [5] and in experiment [6] was “inactive” in each case.
Turning to `Cc1ccc(-c2csc(NC(=O)c3ccc(Br)cc3)c2C(=O)O)cc1`, in experiment [1], the Potency was 33.8 µM (active). Besides, the Potency entry in experiment [2], in experiment [3], in experiment [4], in experiment [5] and in experiment [6] was “inactive” each time.
Consider `CN(Cc1ccccc1N1CCCC1)C(=O)c1cc2ccccc2o1`, for which the Potency entry in experiment [1], in experiment [2] and in experiment [4] was “inactive” each time. The activation in experiment [3] was 4.19% [at 17.1 µM, percent relative to cAMP agonist control]; in experiment [6] it was 17.8% [at 30.8 µM]. The activity change, negative = inhibition in experiment [5] is -10.5% [at 30.8 µM].
